About 83,000 compounds went through this panel and 20% of them were active in at least one assay; those are over-represented in the sample as a whole.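 Note: values are percent growth. 100 is the growth of untreated cells, values between 100 and 0 indicate rising inhibition; between -100 and 0 indicates cell death.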 Active and inactive are the calls of the source. Rule for the calls: active = growth percent below 10; inactive = the rest.
These molecules were tested on MDA-MB-468 breast (assay: NCI-60 one-dose screen, 48 h (100 = growth as untreated, 0 = no growth, -100 = all killed)). Conditions: 10 µM unless noted.

Structure (SMILES)	growth
COc1ccc(-c2cncn2-c2ccc(-c3nc4cc(OC)c(OC)c(OC)c4s3)cc2)cc1N	78.4% (inactive)
CC1OC(O[C@@H]2[C@H](O)C(CO)OC(O[C@H]3COC(O[C@H]4CC[C@]5(C)[C@H]6CC[C@]78OC[C@@]9(CCC(C)(C)C[C@H]97)[C@H](O)C[C@@]8(C)[C@]6(C)CC[C@H]5C4(C)C)[C@@H](OC4OC(CO)[C@@H](O)[C@@H](O)[C@@H]4O)[C@@H]3O)[C@H]2OC2OC[C@@H](O)[C@@H](O)[C@@H]2O)[C@@H](O)[C@@H](O)[C@H]1O (some centres undefined)	-39.3% (active)
CC(C)c1ccc(S(=O)(=O)NC(=O)NC2CCCC2)cc1	96.2% (inactive)
O=C(N/N=C/c1c(Cl)cccc1Cl)c1cccc(Nc2ccnc(C(F)(F)F)c2)c1	67.6% (inactive)
Cc1cc2c3ccccc3ccc2[n+]2ccccc12	-60.6% (active)
CCCc1cc(C(N)=S)ccn1	102% (inactive)
Cc1[nH]c(C(=O)Nc2ccc(S(=O)(=O)N3CCCCC3)cc2OCCOCCOCCOCCOCCOCCOCCOCCOCCOc2cc(S(=O)(=O)N3CCCCC3)ccc2NC(=O)c2[nH]c(C)c3c2CCCCC3=O)c2c1C(=O)CCCC2	-11.1% (active)
COC(=O)/C=C/c1c(C2(C)NC(=O)c3ccccc3N2)c(=O)oc2ccc(Cl)cc12 (centres undefined)	88.7% (inactive)
COc1cccc(/C=C/C(=O)c2cc3c(N)c(C(=O)Nc4cccc5ccccc45)sc3nc2C)c1	17.4% (inactive)
CC(=O)Oc1ccc(OC(C)=O)c2ccccc12	-53.2% (active)
CN1C(=O)N(C)C2C1NN=c1s/c(=C\c3ccc([N+](=O)[O-])cc3)c(=O)n12 (centres undefined)	53.4% (inactive)
CC(=O)OC[C@H]1OC(Sc2sc(C(=O)c3ccc(Br)cc3)c(N)c2-c2nc3ccccc3s2)[C@H](OC(C)=O)[C@@H](OC(C)=O)[C@@H]1OC(C)=O (some centres undefined)	71.5% (inactive)
CN1CCN(CC(=O)Nc2ccc3ncnc(Nc4ccc(Oc5cccc(C(F)(F)F)c5)c(Cl)c4)c3c2)CC1	-61.3% (active)
NC(=O)c1c(NC(=O)c2ccc(C(F)(F)F)cc2Cl)sc2c1CCC(=O)C2	-33.8% (active)
C/C(=C(/c1ccc(O)cc1)c1ccc(OCCN(C)C)cc1)c1ccccc1	58.4% (inactive)
COc1ccc(C/C(C)=C(\c2ccc(OCCN3CCCCCC3)cc2)c2ccc(OC(=O)C3CCCCC3)cc2)cc1	45% (inactive)
COC(=O)c1c2c(c(C)[n+]([O-])c1C)C(=O)C(NCc1ccc(Cl)cc1)=CC2=O	39.8% (inactive)
N#Cc1c(N)nc(Nc2nc3ccccc3[nH]2)nc1-c1ccc(Cl)cc1	111% (inactive)
CCN(CC)CCOc1ccc(/C(=C(/C)c2ccccc2)c2ccc(OC(C)=O)cc2)cc1	87.9% (inactive)
CNC(=O)c1cc(Oc2ccc3nc(NC(=O)Nc4ccc(Cl)c(Cl)c4)sc3c2)ccn1	68.3% (inactive)

Structure (SMILES)	growth
Nc1nc(Cl)nc2c1ncn2C1O[C@H](CO)[C@@H](O)[C@@H]1F (some centres undefined)	5.22% (active)
CCCCC(=O)Nc1ncc(Cc2ccccc2Cl)s1	14.1% (inactive)
CC(=O)/C(C)=N\OC(=O)Nc1ccccc1	114% (inactive)
C=C(CNCCc1ccc(O)cc1)[C@@H]1CC[C@]2(CO)CC[C@]3(C)[C@H](CC[C@@H]4[C@@]5(C)CCC(N)C(C)(C)[C@@H]5CC[C@]43C)[C@@H]12 (some centres undefined)	-88.4% (active)
COc1ccc2[nH]c(-c3ccc(Cl)cc3)cc(=O)c2c1	99% (inactive)
CNC(=O)c1cc(Oc2ccc3c(c2)sc2nc(-c4ccc(N)cc4)cn23)ccn1	40.6% (inactive)
CC1OC(n2c3ccccc3c3c4c(c5c6ccccc6[nH]c5c32)C(=O)N(CCN[C@@H]2CCC[C@H]2N)C4=O)CC(O)C1O (some centres undefined)	-26.9% (active)
COc1ccc(S(=O)(=O)Nc2cc(/C=C\c3cc(OC)c(OC)c(OC)c3)ccc2OC)cc1	7.65% (active)
O=C1C2=C(CCN(Cc3ccccc3)C2)N2CCN=C2N1Cc1ccc(F)cc1F	5.49% (active)
O=C1c2cccnc2C(=O)c2c1c(C(=O)OCCN1CCCCC1)c1ccccn21	-16.6% (active)
COc1cc(-c2nn(-c3cccc(NC(=O)c4ccccc4)c3)cc2-c2ccncc2)ccc1Cl	-19.7% (active)
CN1CCN(CC#CCn2c3c(c4ccccc42)C[C@]2(C)[C@H]4CC[C@@H]5[C@H]6[C@H]7OC(=O)[C@@]6(CCC7(C)C)CC[C@@]5(C)[C@]4(C)CC[C@H]2C3(C)C)CC1	93.9% (inactive)
C=C1CC/C=C(\C)C(=O)C[C@@H]2[C@@H]1CC2(C)C	79.1% (inactive)
O=S(O)c1cc(Cl)cc(Cl)c1OCc1ccccc1	84% (inactive)
COc1ccc(C2CC(c3ccccc3)=NN2c2nc(C)c(C(C)=O)s2)cc1 (centres undefined)	100% (inactive)
CCOC(=O)c1cc2c(n1C)-c1nc(NC(C)=O)sc1CCC2	79.8% (inactive)
COc1ccc(/C(=N\O)c2cc(OC)c(OC)c(OC)c2)c(OC)c1N	29.2% (inactive)
CC(=O)c1ccc(NC(=O)CSc2nnc(-c3cc(-c4ccc(C)cc4)nc4ccccc34)o2)cc1	95.4% (inactive)
N#Cc1ccc(OC(=O)Nc2ccc(Cl)c(Cl)c2)cc1	42.9% (inactive)
